Laboratory results reported in PubChem BioAssay.
Activity calls are given as the source filed them.

tested on: XIP peptide (Xip251-270) binding; assay: XIP fragment 251-270 binding compounds – biochemical, small-molecule microarray, fluorescence 635/667 nm, 0.1 µg/mL protein, primary screen (AID 1182); conditions: fluorescent protein binding, 635 nm, higher = more signal, called active from +8 up or from −8 down

Composite z-score, inactive:
C#CCCCON=C1C[C@@H](O)[C@@H](O)[C@@H]2[C@@H]3C(=O)N([C@@H](C)c4ccccc4)C(=O)[C@@H]3CC[C@@H]12 -0.406
COc1cccc([C@H]2Oc3ccc(OC)cc3C(=NO[C@@H](C)c3cc(-c4c(C)cc(C)cc4C)no3)[C@@H]2O)c1 -0.294
CO[C@@H]1COC(=O)[C@H](COCc2ccccc2)NC(=O)CC=C[C@@H](C)[C@H](OC)COC(=O)[C@@H](C)NC(=O)CC=C[C@H]1C 0.455
CC(=O)OC[C@H]1O[C@H](CC=NOCC[C@@H]2C=C[C@H](OC(C)=O)[C@@H](COC(C)=O)O2)C=C[C@@H]1OC(C)=O -0.0772
CCN(CC)CC(O)CN1CCCCc2nc(C)c(C)cc21 (stereo unspecified) -0.344
CC(=O)OC[C@H]1O[C@H](CCON=C(C)C)C=C[C@@H]1OC(C)=O -0.843
CCOC(=O)[C@H](Cc1ccccc1)NC(=O)CCC1CC(OC(=O)NCCc2ccc(F)cc2)CC2(CCCC(COC(=O)NCCOc3ccccc3)O2)O1 (stereo partly specified) -0.337
COC(=O)[C@@H]1CC[C@H](C)[C@@H](c2ccc(C)cc2)N1C(=O)c1ccc(C=NO[C@@H](C)c2cc(-c3c(C)cc(C)cc3C)no2)cc1 -0.274
CCCC[C@H]1CN2[C@@H](CC[C@@H](C)[C@@H]2c2ccc(Br)cc2)C(=O)O1 0.977
C=CC[C@@H]1C=CC(ON=C(C)C)[C@@H](CO)O1 (stereo partly specified) -0.649
CCOC(=O)[C@H](Cc1ccccc1)NC(=O)CCC1CC(OC(=O)NCc2ccc3c(c2)OCO3)CC2(CCCC(COC(=O)NCCc3ccc(Cl)cc3)O2)O1 (stereo partly specified) 0.0608
CCN1C(=O)[C@H]2[C@H]3[C@H](O)[C@H](O)CC(=NOCC(C)C)[C@H]3CC[C@H]2C1=O -0.583
CON=C[C@@H](OC)[C@H](C)C=CCC(=O)OC -1.44
CC(CCN1CCc2nc(-c3ccccc3)c(-c3ccccc3)cc2C1)=NO[C@H](C)c1cn([C@H](CO)Cc2ccccc2)nn1 0.899
CCOC(=O)[C@H](Cc1ccccc1)NC(=O)CCC1CC(OC(=O)NCc2cccc3ccccc23)CC2(CCCC(COC(=O)NCCOc3ccccc3)O2)O1 (stereo partly specified) -0.0988
CC(=O)OC[C@H]1O[C@H](CC=NO[C@@H](C)c2cn([C@H](CO)Cc3ccccc3)nn2)C=C[C@@H]1OC(C)=O -0.0018
COc1ccc(OC[C@H]2CN3[C@@H](CC[C@@H](C)[C@@H]3c3ccc(Br)cc3)C(=O)O2)cc1 -0.192
CCc1cc2c(nc1CC)CCN(CCC(C)=NOCC[C@@H]1C=C[C@H](OC(C)=O)[C@@H](COC(C)=O)O1)C2 -0.0297
CO[C@H]1COC(=O)CC=C[C@H](C)[C@H](OC)COC(=O)[C@@H](C)NC(=O)CC=C[C@@H]1C 0.533
Cc1cc2c(nc1C)CCCCN2CC(O)CN1CCCc2nc(-c3ccc(Br)cc3)ccc21 (stereo unspecified) -0.0362
CC(CCN1CCCc2nc(C)c(C)cc21)=NO[C@H](C)c1cn([C@@H]2COC[C@H]2O)nn1 -0.0434
Cc1ccc(C(C)C)n1C(=O)OC(C)(C)C -0.488
COC(=O)[C@@H]1CC[C@H](C)[C@@H](c2ccc(Br)cc2)N1C(=O)C(F)(F)F 0.0945
O=C1[C@H]2[C@H]3[C@H](O)[C@H](O)CC(=NOCc4ccccc4)[C@@H]3CC[C@H]2C(=O)N1c1cccc(Oc2ccccc2)c1 0.811
CCCNC(=O)OC[C@H]1O[C@H](CCON=C2C[C@@H](O)[C@@H](O)[C@@H]3[C@@H]4C(=O)N(CC)C(=O)[C@@H]4CC[C@@H]23)C=C[C@@H]1Oc1ccc(OC)cc1 -0.14
COc1cccc([C@H](O)Cn2cc(-c3ccc(CON=C(C)C)cc3)nn2)c1 0.218
COC(=O)[C@@H]1CC[C@H](C)[C@@H](c2ccc(Br)cc2)N1 1.53
COc1ccc(O[C@H]2C=C[C@@H](c3ccccc3)O[C@@H]2CON=C2c3cc(OC)ccc3O[C@H](c3cccc(OC)c3)[C@H]2O)cc1 -0.167
C[C@@H]1CC[C@@H](C(=O)O)N[C@H]1c1cccc(N2CCOCC2)c1 -0.315
COc1ccc2c(c1)O[C@@H](c1cccc(C(F)(F)F)c1)[C@H](O)C2=O 0.245
CC(=O)OC[C@H]1O[C@H](C#CCCc2ccccc2)C=C[C@@H]1OC(C)=O 0.22
CN1CCc2nc(-c3ccccc3)c(-c3ccccc3)cc2C1 -0.368
CC(CCC(=O)OC[C@H]1O[C@H](C#Cc2ccccc2)C=C[C@@H]1Oc1ccc(C)cc1)=NOC[C@@H](C)[C@H](OCc1ccccc1)C(C)C -0.582
COCCNC(=O)OCC1CCCC2(CC(OC(=O)NCc3cccc4ccccc34)CC(CCC(=O)N[C@@H](C)C(=O)OC)O2)O1 (stereo partly specified) 0.505
CC(C)CN1CCc2nc(-c3ccccc3)c3c(c2C1)CO[C@@H](C)C3 0.973
CC(CCN1CCCCc2nc(C)c(C)cc21)=NOC[C@@H](O)[C@H]1O[C@@H]2OC(C)(C)O[C@@H]2[C@H]1O -0.398
